# Reference: ChEMBL document CHEMBL4513135, “CO-ADD screening of IQOG CSIS (Spain) compounds”
# Values joined by “and” are separate entries in the source; they are usually repeats but may differ in a detail not shown here. Equal entries are not always repeated. Measured potencies and affinities stand elsewhere.
# Assays:
# [1] = test system: Klebsiella pneumoniae; details: Concentration 32 ug.mL-1, ASSAY_TEST Inhibition of Bacterial Growth, detection method Absorption (OD600), MEDIA CAMHB, plate type 384well, NBS, CORNING #3640, time 18 hr
# [2] = test system: Candida albicans; details: 32 ug/mL
# [3] = test system: Cryptococcus neoformans; details: Concentration 32 ug.mL-1, ASSAY_TEST Inhibition of Fungal Growth, detection method Resazurin, Absorption (OD600-OD570), plate type 384well, NBS, CORNING #3640
Compound,Inhibition [1],Inhibition [2],Inhibition [3],Inhibition ([1]; 32 ug/mL),Inhibition ([3]; 32 ug/mL)
N#CC1=C(Cl)Oc2ccc3ccccc3c2C1c1ccccc1 (stereo unspecified),13.06%,2.47%,-4.84%,,
O=C(Cc1cccc2ccccc12)N/N=C/c1c[nH]c2ccccc12,10.96%,1.2%,-4.19%,,
O=C1OC(c2ccc([N+](=O)[O-])cc2)=NC1=Cc1ccccc1,6.09%,1.83%,-5.52%,,
CC(=O)NC=C1C(=O)OC(C)(C)OC1=O,18.67%,0.54%,-4.92%,,
CC#CCN.Cl,8.69%,3.96%,-2.53%,,
CC(=O)CC(=O)N1[C@@H]2C[C@H]3CCC2(CS1(=O)=O)C3(C)C,13.63%,5.03%,-2.49%,,
N#CC1=C(N)NC(=O)CC1c1ccccc1 (stereo unspecified),22.17%,1.7%,-51.84%,,
CCOC(=O)c1cc2c(N)c3c(nc2nc1C)CCCC3,-0.45%,0.86%,-82.76%,,
C=C1CN(C)c2c(C#N)c(-c3ccccc3)c(C#N)c(=O)n21,-0.48%,3.72%,-24.16%,,
Cl.NC1(C(=O)O)CC1c1cccc(Cl)c1 (stereo unspecified),18.53%,2.81%,-0.59%,,
CCC(CC)NNC(=O)c1cc2ccccc2n1C,9.15%,5.89%,-1.5%,,
Cc1cnc2ccc(Cl)cn12,22.77%,0.97%,1.56%,,
N#Cc1c(N)nc2c(c1-c1ccccc1)CN(Cc1ccccc1)CC2,16.71%,1.07%,-3.99%,,
ClCCC1CCN(Cc2ccccc2)CC1,14.5%,6.52%,-7.64%,,
COC(=O)C1(NC(=O)c2ccccc2)CC1c1ccccc1 (stereo unspecified),3.5%,0.07%,-1.1%,,
C#CCNc1ccc(Cl)nn1,15.08%,3.36%,-43.23%,,
CC(C)C(=O)N/N=C/c1c[nH]c2ccccc12,19.59%,-0.11%,-5.03%,,

Compound,Inhibition [1],Inhibition [2],Inhibition [3],Inhibition ([1]; 32 ug/mL),Inhibition ([3]; 32 ug/mL)
Cc1ccc2nc(Cl)c(/C=N/C(C)(C)C)cc2c1,7.37%,7.21%,-0.47%,,
COc1ccc(C2C(C#N)=C(Cl)Oc3c2ccc2ccccc32)cc1OC (stereo unspecified),-4.48%,18.1%,-55.36%,,
N#Cc1c(N)nc(O)c(C#N)c1-c1ccccc1,-0.05%,5.45%,-42.69%,,
O=C(NNCc1c[nH]c2ccccc12)c1cccc2ccccc12,7.23%,1.53%,-1.11%,,
N#Cc1c(N)nc(NCCC2CCN(Cc3ccccc3)CC2)c(C#N)c1-c1ccccc1,5.9%,4.31%,-17.88%,,
N#CC1=C(N)Oc2c(ccc3ccccc23)C1c1c(Cl)cccc1Cl (stereo unspecified),5.34%,-0.77%,-4.89%,,
NNC(=O)c1cc2ccccc2n1Cc1ccccc1,-14.14%,-0.41%,-2.53%,,
N#Cc1cc(C#N)c(NCCC2CCN(Cc3ccccc3)CC2)nc1N,15.31%,0.11%,-88.16%,,
COC(=O)C(C#N)=Cc1ccccc1,12.71%,3.86%,-2.58%,,
Cc1[nH]nc2c1C(c1cccc([N+](=O)[O-])c1)C(C#N)=C(N)O2 (stereo unspecified),18.43%,-0.54%,-0.61%,,
CC1=NC(=Cc2ccc([N+](=O)[O-])cc2)C(=O)O1,-0.23%,-0.54%,-1.41%,,
COc1ccc(C2C(C#N)=C(N)Oc3c2ccc2ccccc32)c(OC)c1 (stereo unspecified),2.23%,0.21%,-2.04%,,
Cc1cnc2ccc(Br)cn12,-1.82%,1.23%,-0.9%,,
CCOC(=O)c1c[nH]c2ccc(OCc3ccccc3)cc12,12.72%,0.34%,-4.09%,,
C=C=CCN(C)Cc1cc2ccccc2n1C.O=C(O)C(=O)O,9.39%,1.88%,-29.39%,,
CCOc1nc2nc3c(c(N)c2cc1C#N)CCCC3,-2%,2.23%,-62.45%,,
N#CC1(Br)C(=N)Oc2ccc3ccccc3c2C1c1ccccc1 (stereo unspecified),,,,8.56% and 13.61%,-52.48% and -41.25%
